Calls of active or inactive are those of the source. Where a call stands in place of a potency, no number is given. The call rests on the fitted dose curve; in most records, active means well fitted curve in the direction sought with a large enough effect in the repeat runs; inconclusive means weak or mixed curves; inactive means flat fitted curve, though single readings scatter.
assay: qHTS assay to test for compound auto fluorescence at 535 nm (green) in HepG2 cells (AID 720675); conditions: green autofluorescence 485/535 nm, 1 h; series mostly up to 91.3 µM
Description: National Center for Advancing Translational Sciences [NCATS]
NIH Chemical Genomics Center [NCGC]
U.S. Environmental Protection Agency [EPA]
National Institutes of Environmental Health Sciences [NIEHS]
National Toxicology Program [NTP]
U.S. Food and Drug Administration [FDA]
Compound auto fluorescence often interferes with screening of the compound library against various biological targets and signaling pathways. Some of these compounds may have fluorophoric properties. Such properties may interfere with the assay outputs resulting in false positives and/or negatives. To decrease such complications and ensure the compound activities are relevant in terms of biological response, the Tox21 10K compound library was screened for auto fluorescence.
From the fluorophores used as reporter signals in our screening assays, the auto fluorescence equivalencies of compounds against three fluorophores have been evaluated: Triamterene, Fluorescein and Rose Bengal sodium for blue, green and red fluorescence, respectively. The fluorescence intensities were measured using Excitation/Emission wavelengths at 405/460nm, 485/535nm and 540/590nm for blue, green and red labels, respectively. This assay includes the green fluorescence data.
Tox21 Assay Protocol Summary:
2,000 HepG2 cells in 5 uL of culture medium (MEM containing 10% FBS) per well were dispensed into black wall/clear bottom 1536-well plates using a Multidrop Combi Dispenser (ThermoFisher Scientific, Waltham, MA). The assay plates were incubated overnight at 37 C to allow cell attachment to the well bottom, followed by the transfer of 23 nL compound or DMSO vehicle by a pintool work station (Kalypsys , San Diego, CA). After the assay plates were incubated for 1 hr at 37 C and 5% CO2, fluorescence intensities in the assay plates were measured by an Envision (PerkinElmer, Shelton, CT) plate reader using three labels for measuring blue, green and red fluorescence at […] 460, 535 and 590 nm respectively.
Potency means the concentration at half of the fitted maximal effect.

For `C=C(C)C1CC=C(C)CC1` (stereo not given), which Potency is on record?
Its Potency is “inactive”.

For `O=C(Nc1ccc(Cl)cc1)Nc1ccc(Cl)c(Cl)c1`, which Potency is on record?
Its Potency is “inactive”.

For `CCCc1c(OCCCCc2nn[nH]n2)ccc(C(C)=O)c1O`, which Potency is on record?
The Potency was “inactive”.

With `c1ccc2sc(SSN3CCOCC3)nc2c1` as the molecule, how does the Potency read?
Its Potency is “inactive”.

Which Potency does the source give for `CC(=O)O[C@]1(C(C)=O)CC[C@H]2[C@@H]3C=C(Cl)C4=CC(=O)[C@@H]5C[C@@H]5[C@]4(C)[C@H]3CC[C@@]21C` here?
The Potency was “inactive”.

For `CN(C)CCC=C1c2ccccc2CCc2ccccc21`, which Potency is on record?
The Potency was “inactive”.

For `COc1ccc(C(=O)CC(=O)c2ccc(C(C)(C)C)cc2)cc1`, which Potency is on record?
Its Potency is “inactive”.

For `COc1ccc(OC)c(C(O)CNC(=O)CN)c1` (stereo not given), which Potency is on record?
The Potency was “inactive”.

With `Clc1nc(Cl)c(Cl)c(Cl)c1Cl` as the molecule, how does the Potency read?
The Potency was “inactive”.

With `CC(C)OB(OC(C)C)OC(C)C` as the molecule, how does the Potency read?
Its Potency is “inactive”.

Which Potency does the source give for `O=S(=O)(O)c1ccc(O)cc1` here?
Its Potency is “inactive”.

With `CNCCCC12CCC(c3ccccc31)c1ccccc12` as the molecule, how does the Potency read?
Its Potency is “inactive”.

Which Potency does the source give for `Nc1ncn([C@@H]2O[C@H](CO)[C@@H](O)[C@H]2O)c(=O)n1` here?
The Potency was “inactive”.

With `CCCCCCCCCC(=O)OC` as the molecule, how does the Potency read?
The Potency was “inactive”.

With `CC(C)(C)NC(=O)[C@H]1CC[C@H]2[C@@H]3CC[C@H]4NC(=O)C=C[C@]4(C)[C@H]3CC[C@]12C` as the molecule, how does the Potency read?
Its Potency is “inactive”.

For `Cc1cc2nc3c(=O)[nH]c(=O)nc-3n(C[C@H](O)[C@H](O)[C@H](O)CO)c2cc1C`, which Potency is on record?
The Potency was 35.5 µM (active) [middle of 4 runs].

For `c1ccc2cc(Nc3ccc(Nc4ccc5ccccc5c4)cc3)ccc2c1`, which Potency is on record?
The Potency was “inactive”.

For `CC(C)=CCCC(C)CCO` (stereo not given), which Potency is on record?
The Potency was “inactive”.

For `O=C(/C=C/c1ccccc1)OCc1ccccc1`, which Potency is on record?
The Potency was “inactive”.

With `CC(C)OC(=O)C(C)(C)Oc1ccc(C(=O)c2ccc(Cl)cc2)cc1` as the molecule, how does the Potency read?
The Potency was “inactive”.

For `O=C(c1ccccc1)c1ccc(O)cc1O`, which Potency is on record?
The Potency was “inactive”.

With `CCCCC(CC)COP(=O)(OCC(CC)CCCC)OCC(CC)CCCC` (stereo not given) as the molecule, how does the Potency read?
Its Potency is “inactive”.

Which Potency does the source give for `Cc1cccc(N(C)C(=S)Oc2ccc3ccccc3c2)c1` here?
Its Potency is “inactive”.

Which Potency does the source give for `C[C@]12CCC(=O)C=C1CC[C@@H]1[C@@H]2C(=O)C[C@@]2(C)[C@H]1CC[C@]2(O)C(=O)CO` here?
Its Potency is “inactive”.

For `CCCCC(CC)COC(=O)c1ccc(N(C)C)cc1` (stereo not given), which Potency is on record?
Its Potency is “inactive”.

Which Potency does the source give for `Cc1[nH]c(=O)c(C#N)cc1-c1ccncc1` here?
The Potency was “inactive”.

Which Potency does the source give for `CCC(C)CO` (stereo not given) here?
Its Potency is “inactive”.

For `O=C(/C=C/C=C/c1ccc2c(c1)OCO2)N1CCCCC1`, which Potency is on record?
The Potency was “inactive”.

For `O=C(c1ccc(OCCN2CCCCC2)cc1)c1c(-c2ccc(O)cc2)sc2cc(O)ccc12`, which Potency is on record?
Its Potency is “inactive”.

Which Potency does the source give for `CCCCC/C=C/C=C/C=O` here?
Its Potency is “inactive”.

Which Potency does the source give for `c1cc(-c2ccncc2)ccn1` here?
The Potency was “inactive”.

For `C#C[C@]1(O)CC[C@H]2[C@@H]3CCc4cc(OC)ccc4[C@H]3CC[C@@]21C`, which Potency is on record?
The Potency was “inactive”.

Which Potency does the source give for `CN1C(C(=O)Nc2ccccn2)=C(O)c2ccccc2S1(=O)=O` here?
Its Potency is “inactive”.

Which Potency does the source give for `COc1cc([C@@H]2c3cc4c(cc3[C@H](O)[C@H]3COC(=O)[C@H]23)OCO4)cc(OC)c1OC` here?
The Potency was “inactive”.

For `COc1ccccc1/C=C/C=O`, which Potency is on record?
The Potency was “inactive”.

For `CCC(C)OC(=O)c1ccc(O)cc1` (stereo not given), which Potency is on record?
The Potency was “inactive”.

With `CC(C)Oc1ccc2c(=O)c(-c3ccccc3)coc2c1` as the molecule, how does the Potency read?
Its Potency is “inactive”.

Which Potency does the source give for `O=[N+]([O-])c1ccc2c(c1)Cc1ccccc1-2` here?
The Potency was “inactive”.

With `OC[C@H]1O[C@@H]2O[C@H]3[C@H](O)[C@@H](O)[C@@H](O[C@H]4[C@H](O)[C@@H](O)[C@@H](O[C@H]5[C@H](O)[C@@H](O)[C@@H](O[C@H]6[C@H](O)[C@@H](O)[C@@H](O[C@H]7[C@H](O)[C@@H](O)[C@@H](O[C@H]8[C@H](O)[C@@H](O)[C@@H](O[C@H]1[C@H](O)[C@H]2O)O[C@@H]8CO)O[C@@H]7CO)O[C@@H]6CO)O[C@@H]5CO)O[C@@H]4CO)O[C@@H]3CO` as the molecule, how does the Potency read?
Its Potency is “inactive”.

With `OC1CCCCCCCCCCC1` as the molecule, how does the Potency read?
Its Potency is “inactive”.

— PubChem BioAssay (Tox21)
